Among all 5,500 compounds or so, about 2,000 (36%) were called active. Another 18% or so got no clear call; they are omitted. Rule as the data show it: active = normalized growth mostly below about 0.91 (no sharp cut-off); inconclusive = no clear call, values can overlap the other calls; inactive = mostly above about 0.92. The list shows a part of the results.
Experiment: chemical genetic growth profiling, strain panel (AID 1159580);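 also: tested at 20 µM; growth read once vehicle control cultures reached saturation at 30 °C; 1 = growth at the plate median or of vehicle wells; lower values mean less growth of the strain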
Details: S. cerevisiae deletion strains, growth OD
[1] = locus YAR019C, strain CDC15, stronger effect = lower value
[2] = locus YBL105C, strain PKC1, stronger effect = lower value
[3] = locus YBR135W, strain CKS1, stronger effect = lower value
[4] = locus YBR136W, strain MEC1, stronger effect = lower value
[5] = locus YBR160W, strain CDC28, stronger effect = lower value
[6] = locus YDL017W, strain CDC7, stronger effect = lower value
[7] = locus YDL028C, strain MPS1, stronger effect = lower value
[8] = locus YDL101C, strain DUN1, stronger effect = lower value
[9] = locus YDL108W, strain KIN28, stronger effect = lower value
[10] = locus YDL132W, strain cdc53, stronger effect = lower value
[11] = locus YDL214C, strain PRR2, stronger effect = lower value
[12] = locus YDR052C, strain DBF4, stronger effect = lower value
[13] = locus YDR054C, strain cdc34, stronger effect = lower value
[14] = locus YDR226W, strain ADK1, stronger effect = lower value
[15] = locus YDR477W, strain SNF1, stronger effect = lower value
[16] = locus YER123W, strain YCK3, stronger effect = lower value
[17] = locus YER133W, strain GLC7, stronger effect = lower value
[18] = locus YFL009W, strain cdc4, stronger effect = lower value
[19] = locus YFL029C, strain CAK1, stronger effect = lower value
[20] = locus YFR003C, strain YPI1, stronger effect = lower value
[21] = locus YFR019W, strain FAB1, stronger effect = lower value
[22] = locus YFR028C, strain CDC14, stronger effect = lower value
[23] = locus YGR040W, strain KSS1, stronger effect = lower value
[24] = locus YGR052W, strain FMP48, stronger effect = lower value
[25] = locus YGR092W, strain DBF2, stronger effect = lower value
[26] = locus YHR030C, strain SLT2, stronger effect = lower value
[27] = locus YHR079C, strain IRE1, stronger effect = lower value
[28] = locus YHR082C, strain KSP1, stronger effect = lower value
[29] = locus YHR205W, strain SCH9, stronger effect = lower value
[30] = locus YIL147C, strain SLN1, stronger effect = lower value
[31] = locus YJL095W, strain BCK1, stronger effect = lower value
[32] = locus YJL128C, strain PBS2, stronger effect = lower value
[33] = locus YJL157C, strain FAR1, stronger effect = lower value
[34] = locus YJR016C, strain ILV3, stronger effect = lower value
[35] = locus YJR066W, strain TOR1 (second series), stronger effect = lower value
[36] = locus YJR066W, strain TOR1, stronger effect = lower value
[37] = locus YKL048C, strain ELM1, stronger effect = lower value
[38] = locus YKL067W, strain YNK1, stronger effect = lower value
[39] = locus YKL101W, strain HSL1, stronger effect = lower value
[40] = locus YKL193C, strain SDS22, stronger effect = lower value
[41] = locus YKL203C, strain TOR2, stronger effect = lower value
[42] = locus YLR113W, strain HOG1, stronger effect = lower value
[43] = locus YLR133W, strain CKI1, stronger effect = lower value
[44] = locus YLR403W, strain SFP1, stronger effect = lower value
[45] = locus YML070W, strain DAK1, stronger effect = lower value
[46] = locus YMR001C, strain CDC5, stronger effect = lower value
[47] = locus YMR205C, strain PFK2 (second series), stronger effect = lower value
[48] = locus YMR277W, strain FCP1, stronger effect = lower value
[49] = locus YNL006W, strain LST8, stronger effect = lower value
[50] = locus YNL020C, strain ARK1, stronger effect = lower value
[51] = locus YNL161W, strain CBK1, stronger effect = lower value
[52] = locus YNL183C, strain NPR1, stronger effect = lower value
[53] = locus YNL207W, strain RIO2, stronger effect = lower value
[54] = locus YNL222W, strain SSU72, stronger effect = lower value
[55] = locus YNL307C, strain MCK1 (second series), stronger effect = lower value
[56] = locus YOL078W, strain AVO1, stronger effect = lower value
[57] = locus YOL136C, strain PFK27, stronger effect = lower value
[58] = locus YOR061W, strain CKA2, stronger effect = lower value
[59] = locus YOR119C, strain RIO1, stronger effect = lower value
[60] = locus YOR231W, strain MKK1, stronger effect = lower value
[61] = locus YOR329C, strain SCD5, stronger effect = lower value
[62] = locus YPL031C, strain PHO85, stronger effect = lower value
[63] = locus YPL153C, strain RAD53, stronger effect = lower value
[64] = locus YPL204W, strain HRR25, stronger effect = lower value
[65] = locus YPL209C, strain IPL1, stronger effect = lower value
[66] = locus YPL256C, strain CLN2, stronger effect = lower value
[67] = locus YPR025C, strain CCL1, stronger effect = lower value
[68] = locus YPR106W, strain ISR1, stronger effect = lower value
[69] = locus YPR111W, strain DBF20, stronger effect = lower value
[70] = strain NNK1, stronger effect = lower value
[71] = strain TSCII, stronger effect = lower value
[72] = locus YAL013W, strain DEP1, stronger effect = lower value
[73] = locus YBR229C, strain ROT2, stronger effect = lower value
[74] = locus YDR150W, strain NUM1, stronger effect = lower value
[75] = locus YEL061C, strain CIN8, stronger effect = lower value
[76] = locus YGR078C, strain PAC10, stronger effect = lower value
[77] = locus YHR087W, strain rtc3, stronger effect = lower value
[78] = locus YJR043C, strain POL32, stronger effect = lower value
[79] = locus YJR075W, strain HOC1, stronger effect = lower value
[80] = locus YLR039C, strain RIC1, stronger effect = lower value
[81] = locus YLR058C, strain SHM2 (second series), stronger effect = lower value
[82] = locus YLR085C, strain ARP6, stronger effect = lower value
[83] = locus YLR262C, strain YPT6, stronger effect = lower value
[84] = locus YML094W, strain GIM5, stronger effect = lower value
[85] = locus YMR219W, strain ESC1, stronger effect = lower value
[86] = locus YMR263W, strain SAP30, stronger effect = lower value
[87] = locus YNL153C, strain GIM3, stronger effect = lower value
[88] = locus YNL298W, strain CLA4 (second series), stronger effect = lower value
[89] = locus YNL322C, strain KRE1, stronger effect = lower value
[90] = locus YNR030W, strain Alg12, stronger effect = lower value
[91] = locus YPL055C, strain LGE1, stronger effect = lower value
[92] = locus YPL241C, strain CIN2, stronger effect = lower value
[93] = locus YPR135W, strain CTF4, stronger effect = lower value

Measured: normalized growth

COC(=O)c1sccc1NS(=O)(=O)c1cc(Cl)cc(Cl)c1
inactive: [1] 0.955 | [2] 0.946 | [3] 0.958 | [4] 0.951 | [5] 0.947 | [6] 0.954 | [7] 0.958 | [8] 0.949 | [9] 0.961 | [10] 0.958 | [11] 0.975 | [12] 0.957 | [13] 0.944 | [14] 0.954 | [15] 0.977 | [16] 0.994 | [17] 0.987 | [18] 0.954 | [19] 0.951 | [20] 0.957 | [21] 0.967 | [22] 0.958 | [23] 0.981 | [24] 1.05 | [25] 0.948 | [26] 1.04 | [27] 1.01 | [28] 1.06 | [29] 0.992 | [30] 0.955 | [31] 1.07 | [32] 0.925 | [33] 0.976 | [34] 0.959 | [35] 1.01 | [36] 1.06 | [37] 0.939 | [38] 0.973 | [39] 0.959 | [40] 0.958 | [41] 1.05 | [42] 0.92 | [43] 0.962 | [44] 0.996 | [45] 0.991 | [46] 0.949 | [47] 0.978 | [48] 0.96 | [49] 0.96 | [50] 0.964 | [51] 0.954 | [52] 1.02 | [53] 0.955 | [54] 0.953 | [55] 0.956 | [56] 0.963 | [57] 0.996 | [58] 0.979 | [59] 1.03 | [60] 0.986 | [61] 0.961 | [62] 0.987 | [63] 1.01 | [64] 0.975 | [65] 0.947 | [66] 0.963 | [67] 0.957 | [68] 0.945 | [69] 0.935 | [70] 0.948 | [71] 0.952

COC(=O)C1=C(Nc2ccccc2NS(=O)(=O)c2ccc(C(F)(F)F)cc2Cl)CSC1
active: [42] 0.84
inactive: [1] 0.977 | [2] 0.983 | [3] 0.976 | [4] 0.978 | [5] 0.977 | [6] 0.973 | [7] 0.976 | [8] 0.962 | [9] 0.985 | [10] 0.984 | [11] 0.939 | [12] 0.987 | [13] 0.995 | [14] 0.972 | [15] 0.947 | [16] 0.944 | [17] 0.966 | [18] 0.985 | [19] 0.973 | [20] 0.984 | [21] 0.976 | [22] 0.964 | [23] 0.933 | [24] 1.03 | [25] 0.957 | [26] 0.977 | [27] 0.97 | [28] 1.02 | [29] 0.972 | [30] 0.987 | [31] 0.985 | [32] 0.919 | [33] 0.949 | [34] 0.972 | [35] 0.942 | [36] 1.03 | [37] 0.945 | [38] 0.959 | [39] 0.932 | [40] 0.975 | [41] 1.01 | [43] 0.937 | [44] 0.903 | [45] 0.928 | [46] 0.977 | [47] 0.952 | [48] 0.985 | [49] 0.989 | [50] 0.951 | [51] 0.977 | [52] 0.966 | [53] 0.967 | [54] 0.978 | [55] 0.953 | [56] 0.975 | [57] 0.935 | [58] 0.955 | [59] 1.02 | [60] 0.91 | [61] 0.985 | [62] 0.971 | [63] 0.948 | [64] 0.936 | [65] 0.975 | [66] 0.918 | [67] 0.982 | [68] 0.943 | [69] 0.979 | [70] 0.971 | [71] 0.978

COCc1cc(=O)n2[nH]c(C(C)(C)C)cc2n1
active: locus YJL187C, strain SWE1, stronger effect = lower value 0.162
inactive: [72] 1.01 | [73] 0.986 | [8] 0.996 | [74] 1.04 | [75] 0.939 | [76] 1.01 | [26] 1.07 | [77] 1.01 | [78] 1.04 | [79] 1.01 | [80] 1.02 | [81] 0.988 | [82] 0.959 | [83] 1.03 | [84] 0.986 | [85] 0.996 | [86] 1.04 | [87] 1.02 | [88] 0.965 | [89] 0.999 | [90] 1.01 | [91] 1.08 | [92] 0.977 | [93] 1.14

Clc1ccc(CN2CCN(c3cccc4[nH]ccc34)CC2)cc1Cl
inactive: [1] 0.997 | [2] 0.993 | [3] 0.995 | [4] 0.994 | [5] 0.986 | [6] 0.994 | [7] 0.999 | [8] 0.988 | [9] 0.983 | [10] 0.993 | [11] 0.962 | [12] 0.996 | [13] 0.993 | [14] 0.984 | [15] 0.972 | [16] 0.917 | [17] 0.977 | [18] 0.986 | [19] 0.994 | [20] 0.992 | [21] 0.971 | [22] 0.991 | [23] 0.962 | [24] 1.1 | [25] 0.942 | [27] 1.11 | [28] 1.09 | [29] 0.974 | [30] 0.992 | [31] 1.1 | [32] 0.946 | [33] 0.968 | [34] 0.993 | [35] 0.958 | [36] 1.13 | [37] 0.988 | [38] 0.982 | [39] 0.968 | [40] 0.992 | [41] 1.04 | [42] 1.07 | [43] 0.977 | [44] 0.965 | [45] 0.964 | [46] 0.993 | [47] 0.976 | [48] 1 | [49] 0.999 | [50] 0.981 | [51] 0.998 | [52] 1.11 | [53] 0.993 | [54] 0.992 | [55] 0.995 | [56] 0.996 | [57] 0.974 | [58] 0.955 | [59] 1.03 | [60] 1.08 | [61] 0.999 | [62] 0.977 | [63] 0.97 | [64] 0.979 | [65] 0.997 | [66] 1.07 | [67] 0.995 | [68] 0.99 | [69] 0.992 | [70] 0.993 | [71] 1
active: [26] 1.16 [resistant]

c1ccc(CN2CCC(n3nnc4cccnc43)CC2)cc1
inactive: [72] 0.995 | [73] 1.01 | locus YCL061C, strain MRC1, stronger effect = lower value 1.02 | [8] 0.987 | locus YDL134C, strain PPH21, stronger effect = lower value 0.993 | [74] 0.997 | [75] 1.01 | [76] 1.01 | locus YGR229C, strain SMI1, stronger effect = lower value 0.997 | [26] 0.995 | [77] 1.01 | [78] 1.01 | [79] 1 | [80] 1 | [81] 1.04 | [82] 0.995 | [83] 0.957 | [84] 0.984 | [85] 1 | [86] 1.01 | [87] 1.01 | [88] 0.965 | [89] 0.996 | [90] 1.01 | [91] 1.03 | [92] 0.983 | [93] 1.01
